Source: PubChem BioAssay
Rows were chosen to be rich in hits. Some 3% of all compounds tested hit in one or more screens of this group.
PPC-1+TRAIL kill: PPC-1 cancer cell killing with TRAIL present | PPC-1 cells + TRAIL, ATPLite viability luminescence | cell killing (% activity), % at 4 µM or 5 µM | actives 0.41% (n = 220,000);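 active = cell killing above 50% in the first pass at 4 µM, then a duplicate retest at 5 µM averaging 50% or more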
SENP8 block-1: SENP8 (human) protease inhibition | Q96LD8 | inhibition, % at 20 µM | actives 0.64% (n = 360,000) | recombinant SENP8, Nedd8 substrate fluorescence; in the data active = inhibition mostly above about 40%, no sharp cut-off; inactive = mostly below about 27%
Target sequence (Q96LD8 whole entry, looked up): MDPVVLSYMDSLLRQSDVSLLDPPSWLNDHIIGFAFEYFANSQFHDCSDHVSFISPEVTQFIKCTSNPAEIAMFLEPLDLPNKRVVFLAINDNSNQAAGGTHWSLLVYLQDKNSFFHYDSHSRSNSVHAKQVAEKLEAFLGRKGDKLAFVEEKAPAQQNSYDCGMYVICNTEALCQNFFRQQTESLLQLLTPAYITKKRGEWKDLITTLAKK
C8 TRAIL sens: sensitizes caspase-8 expressing cells to TRAIL | NB7+C8 cells + TRAIL, ATPlite viability luminescence | inhibition (viability loss, TRAIL sensitization), % at 10 µM | actives 1% (n = 360,000);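 active = compounds causing at least 50% loss of cell viability in the single-dose screen, relative to plate controls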
SENP7 inh: inhibitors of human SENP7 protease; Q9BQF6; recombinant SENP7, Z-RLRGG-aminoluciferin luminescence, 40 min; inhibition, % at 5 µM; actives 1.5% (n = 330,000);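 active = inhibition above about 50% at the single test dose, limit read from the data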
Target sequence (Q9BQF6 706-1050 limits assumed): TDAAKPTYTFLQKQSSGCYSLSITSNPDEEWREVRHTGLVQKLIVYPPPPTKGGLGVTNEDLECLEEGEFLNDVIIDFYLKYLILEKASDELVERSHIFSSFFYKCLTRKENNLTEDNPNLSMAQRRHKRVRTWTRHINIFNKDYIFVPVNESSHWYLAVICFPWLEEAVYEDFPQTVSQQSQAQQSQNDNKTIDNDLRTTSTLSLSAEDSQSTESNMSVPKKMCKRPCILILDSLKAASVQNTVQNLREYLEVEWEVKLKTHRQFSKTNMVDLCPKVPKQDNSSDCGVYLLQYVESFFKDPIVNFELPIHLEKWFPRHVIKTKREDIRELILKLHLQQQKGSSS
SENP8 block-2: inhibitors of human SENP8 protease. inhibition, % at 10 µM. purified SENP8, Z-RLRGG-aminoluciferin cleavage, luminescence. Q96LD8. actives 1.2% (n = 330,000); in the data active = inhibition above about 50%
SENP6 block: inhibitors of human SENP6 protease; Q9GZR1; Recombinant SENP6 catalytic domain, aminoluciferin luminescence; inhibition, % at 10 µM; actives 1.8% (n = 330,000); AID 2599;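 active = inhibition above about 50% at the single tested dose, limit read from the data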
SENP8 inh conf: confirmation of human SENP8 protease inhibitors. actives 15% (n = 1,400). inhibition, % at 25 µM. shares compounds with SENP8 block-1. purified SENP8, Nedd8-AMC/pro-Nedd8 cleavage fluorescence, 30 min. AID 624319; in the data active = inhibition mostly above about 39%, no sharp cut-off; inactive = mostly below about 34%
Numbers stand for hits; – = inactive; · = no result shown.

SMILES | PPC-1+TRAIL kill | SENP8 block-1 | C8 TRAIL sens | SENP7 inh | SENP8 block-2 | SENP6 block | SENP8 inh conf
CCOC(=O)c1nnn(CC(=O)N2N=C(c3ccccc3)CC2c2ccccc2)c1C(=O)OCC (stereo not given) | – | – | – | – | – | – | ·
O=C(NNC(=S)Nc1ccc(Br)cc1)c1cccnc1 | · | – | – | – | – | – | ·
Cc1[nH][nH]c(=O)c1C(c1ccc(-c2cccc(C(=O)O)c2)o1)c1c(C)[nH][nH]c1=O | – | 51.9 | – | – | – | – | 69.5
COc1cccc(C=Nc2ccc3c(c2)OCCO3)c1O | – | 53.4 | – | – | – | – | –
COc1ccc(NC(=O)c2sc(SCc3ccccc3)nc2N)cc1 | – | – | – | – | – | – | ·
CC(C)[C@@H](C(=O)NCC1CCCO1)N1C(=O)N2CCc3c([nH]c4ccccc34)[C@@]2(C)C1=O (stereo not given in full) | · | 50.9 | – | – | – | – | –
O=C(NN=Cc1ccc(N2CCOCC2)s1)c1ccc([N+](=O)[O-])cc1 | · | 43.0 | – | – | – | – | –
Cn1c(N)c(N2CCN(c3ccccc3)CC2)c(=O)[nH]c1=O | – | – | – | – | – | – | ·
COc1ccc(CN(CCCn2cnc3c(OC)ncnc32)CCCn2cnc3c(OC)ncnc32)cc1 | · | – | – | · | · | · | ·
COc1cc([C@H]2Oc3c(OC)cc(CCCO[C@@H]4O[C@H](CO)[C@@H](O)[C@H](O)[C@H]4O)cc3[C@@H]2CO)ccc1O | · | – | – | – | – | – | ·
Cc1ccc2oc(-c3ccccc3C(=O)O)cc(=O)c2c1 | – | – | – | – | – | – | ·
COC(=O)CN1C(=O)S/C(=C/c2ccc(N3CCCCC3)o2)C1=O | – | 41.9 | – | – | – | – | –
Cc1[nH][nH]c(=O)c1C(c1ccc(-c2ccccc2C(=O)O)o1)c1c(C)[nH][nH]c1=O | – | 49.4 | – | · | · | · | 37.8
COc1cc(N(C)C)c([N+](=O)[O-])cc1C(=O)NC(C)CNc1ccc([N+](=O)[O-])cc1Cl (stereo not given) | – | 41.8 | – | – | – | – | –
COC(=O)C1=C(C)NC(C)=C(C(=O)OC)C1c1ccc(-c2cccc([N+](=O)[O-])c2)o1 | – | 46.6 | – | – | – | – | –
Cc1cc(C)n(-c2ccc(C(=O)N3CC(C)OC(C)C3)cc2)n1 (stereo not given) | – | – | – | – | – | – | ·
CC(C)[C@@H](C(=O)NC1CC1)N1C(=O)N2CCc3c([nH]c4ccccc34)[C@@]2(C)C1=O | · | 51.1 | – | – | – | – | –
CCCCn1c(N)c(N(CC(C)C)C(=O)c2ccc(C)c(S(=O)(=O)N3CCCCC3)c2)c(=O)[nH]c1=O | · | – | – | – | – | – | ·
COc1cccc(OCCSc2nnc3sc4ccccc4n23)c1 | – | – | – | – | – | – | ·
O=C(Nc1cccc2nsnc12)c1cccnc1 | – | – | – | – | – | – | ·
CN1CCc2nc(SCC(=O)Nc3ccc(OC(F)(F)F)cc3)c(C#N)c(-c3cccs3)c2C1 | – | 44.8 | – | – | – | – | –
O=C1OC(N2C(=O)CC[C@H]2C(=O)Nc2ccc(Br)cc2F)c2ccccc21 (stereo not given in full) | · | 54.1 | – | – | – | – | –
CN(N=O)c1ccc(C=C2C=Cc3ccccc32)cc1 | · | 50.7 | – | · | · | · | –
CCCCOc1ccc(/C=N/NC(=S)Nc2cccc(C)c2C)cc1 | – | 40.0 | – | – | – | – | –
CN(C)c1cc[n+](/C(C(=S)Nc2ccc(SC(F)F)cc2)=C(/[O-])c2ccccc2)cc1 | – | 43.5 | – | – | – | – | –
SMILES | PPC-1+TRAIL kill | SENP8 block-1 | C8 TRAIL sens | SENP7 inh | SENP8 block-2 | SENP6 block | SENP8 inh conf
N#Cc1ccc(S(=O)(=O)NCC(=O)OCC(=O)N2CCCC2=O)cc1 | · | – | – | – | – | – | ·
CCC(C)Nc1nc(N)c([N+](=O)[O-])c(Nc2cc(OC)ccc2OC)n1 (stereo not given) | – | 45.2 | – | – | – | – | –
Cc1[nH][nH]c(=O)c1C(c1ccc(-c2cccc(Cl)c2)o1)c1c(C)[nH][nH]c1=O | – | 78.6 | – | – | – | – | 85.2
CCN(CC)S(=O)(=O)c1ccc(NCC2COc3ccccc3O2)c([N+](=O)[O-])c1 (stereo not given) | – | 46.9 | – | – | – | – | –
CN(CCOc1ccc(Cl)cc1)C(=O)c1cccc(S(=O)(=O)N2CCN(c3ccccc3)CC2)c1 | · | – | – | · | · | · | ·
CSC1=NSC2=NC(=O)/C(=C\c3cccs3)C(=N)N12 | – | – | – | · | · | · | ·
CN(C)c1ccc(NC(=O)CN2CCC(N3CCCCC3)CC2)cc1 | – | 41.6 | – | – | – | – | –
COc1ccccc1OC(C)C(=O)Nc1nc(-c2ccc(S(=O)(=O)N3CCOCC3)cc2)cs1 (stereo not given) | – | – | – | – | – | – | ·
CC1([N+](=O)[O-])COC(c2cccc3ccccc23)OC1 (stereo not given) | · | – | – | · | · | · | ·
Cc1ccc(O)c(NC(=O)c2onc(C)c2Cl)c1 | · | – | – | – | – | – | ·
Cc1cccc(NC(=O)C(=O)NNC(=O)c2ccc(C(C)(C)C)cc2)c1 | · | – | – | – | – | – | ·
COc1ccc(CN=C2NN=C(c3ccc(Cl)cc3)CS2)cc1 | – | – | – | – | – | – | ·
CCCCCc1nnc(NC(=O)CN2C(=O)C3CCCCC3C2=O)s1 (stereo not given) | · | – | – | – | – | – | ·
Cc1cccc(CSc2nc3c(c(-c4cccs4)c2C#N)CN(C)CC3)c1 | – | 39.5 | – | – | – | – | –
Cc1cc(NC(=O)CCC(=O)N(Cc2cccs2)C(C)(C)C(=O)NC2CCCCC2)no1 | · | – | – | – | – | – | ·
CC(C)[C@@H](C(=O)N[C@@H](C(=O)O)c1ccccc1)N1C(=O)N2CCc3c([nH]c4ccccc34)[C@@]2(C)C1=O | · | 43.5 | – | – | – | – | –
CCCCOc1ccc(C2/C(=C(/O)c3ccc4c(c3)CC(C)O4)C(=O)C(=O)N2CCCN2CCOCC2)cc1OC (stereo not given) | · | – | – | – | – | – | ·
CCN(N=O)c1ccc(C=C2C=Cc3ccccc32)cc1 | · | 68.8 | – | · | · | · | –
COc1ccc(OC)c(-n2nnnc2SCC(=O)Nc2ccc3c(c2)OCCO3)c1 | – | – | – | – | – | – | ·
Nc1c(N(CCCO)C(=O)CCCN2C(=O)c3cccc4cccc(c34)C2=O)c(=O)[nH]c(=O)n1Cc1ccccc1 | · | – | – | · | · | · | ·
OCCN1CCN(C(=S)c2ccc(Cl)c(Cl)c2)CC1 | – | 42.2 | – | – | – | – | 34.1
Cc1nnc(NC(=O)c2ccc(F)c(S(=O)(=O)N3CCCCC3)c2)s1 | · | – | – | – | – | – | ·
COc1ccc(NS(=O)(=O)c2cccc(C(=O)NNC(=O)CNC(=O)c3ccc(C)cc3)c2)cc1 | · | – | – | – | – | – | ·
CCN(CC(=O)Nc1c(F)cccc1F)C(=O)c1ccc2c(c1)S(=O)(=O)N=C1CCCCCN12 | · | – | – | – | – | – | ·
